# Source: PubChem BioAssay AID1259418 (Broad Institute, 2018)
# Among all 3,400 compounds or so, about 840 (25%) were called active. Another 11% or so got no clear call; they are omitted. Not all results are given here. Results with a measured potency or affinity are listed apart. Unmarked numbers belong to inactive results.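 Rule for the calls: active = fitted half-maximal concentration of signal decrease at or below twice the sample's top tested concentration; inconclusive = flat curve between -70 and -30 percent, or poor fit; inactive = flat within 30 percent, signal rise, or potency above limit.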
# Test: inhibitors of Toxoplasma growth in IFN-γ-primed HeLa – cell-based, ME49Luc, luciferase, 72 h, dose response (AID 1259418)
# Conditions: T. gondii ME49Luc in IFN-y HeLa, active compounds read low, -100% = high-dose IFN-γ control wells; at 19.5 µM unless noted
row,SMILES,max activity
1,COC(=O)c1cccc(NC(=O)Nc2ccc(-c3nc(-c4ccc(C)cc4C)co3)cc2)c1,21.2%
2,Cc1ccc(-c2coc(-c3ccc(NC(=O)c4ccccc4)cc3)n2)c(C)c1,20.4% [at 10 µM]
3,Cc1ccc(-c2coc(-c3ccc(NC(=O)Nc4ccc5c(c4)OCCO5)cc3)n2)c(C)c1,48.2%
4,Cc1ccc(CNC(=O)C2(C)CCC(=O)N2CCc2c[nH]c3ccccc23)cc1 (stereo not given),-12.5% [at 0.35 µM]
5,O=C(Nc1ccc(-c2nc(-c3ccccc3)co2)cc1)Nc1ccccc1Br,65.8% [at 10 µM]
6,Cc1ccc2c(c1C)-n1cccc1C1(CCN(C(=O)CC(C)C)CC1)N2,7.04% [at 0.68 µM]
7,O=C(Cc1ccccc1Cl)N1CCC2(CC1)Nc1ccccc1-n1cccc12,15.3% [at 10 µM]
8,COc1ccc(S(=O)(=O)N2CCC[C@@H]2C(=O)NCCc2csc(C)n2)cc1Cl,8.05% [at 10 µM]
9,CCOCCCNC(=O)c1ccc2ccc(N3CCN(CC4CC4)CC3)n2c1,42.5%
10,CCOc1cccc(-c2noc(-c3nnn(Cc4nc(-c5cccc(C)c5)oc4C)c3C)n2)c1,8.84%
11,Cc1ccccc1-c1nc(CN2CCN(C(=O)Nc3ccccc3)CC2)c(C)o1,-12.3% [at 2.6 µM]
12,CCOc1ccc(-c2nc(CN3CCN(C(=O)Nc4cccc(OC)c4)CC3)c(C)o2)cc1,16.9% [at 0.35 µM]
13,CCOc1ccc(-c2nc(CN3CCN(C(=O)NCCc4ccccc4)CC3)c(C)o2)cc1,-9.01% [at 0.68 µM]
14,COc1ccc(NC(=O)N2CCN(Cc3nc(-c4ccc(C)cc4)oc3C)CC2)cc1OC,9.7%
15,O=C(Cc1ccc(Cl)cc1)Nc1ccc(-c2nc(-c3ccccc3)co2)cc1,17.2% [at 2.6 µM]
16,CCOC(=O)C(=O)Nc1ccc(-c2nc(-c3ccc(C)cc3C)co2)cc1,44.4%
17,CC(C)c1ccc(C(=O)N=C(N)N)cc1S(C)(=O)=O,11.6%
18,COc1ccc(-c2nc3c(s2)CN(S(=O)(=O)c2cccc(F)c2)CC3)cc1,9.88%

row,SMILES,max activity
1,CCS(=O)(=O)N1CC(=O)N2[C@H](CO)[C@@H](c3ccc(-c4cccc(F)c4)cc3)[C@@H]2C1,-8.63%
2,Cc1ccsc1C(=O)N1CCc2nc(-c3cnn(C)c3)nc(NC(C)C)c2C1,-26.1% [at 0.16 µM]
3,CCOc1ccc(-c2nc3c(s2)CN(S(=O)(=O)c2cccc(C)c2)CC3)cc1,29%
4,Cc1ccc(-c2coc(-c3ccc(NC(=O)Nc4ccccc4C)cc3)n2)c(C)c1,21.8% [at 10 µM]
5,Cc1ccc(OCC(=O)Nc2ccc(-c3nc(-c4ccc(C)cc4)co3)cc2)cc1,20.2%
6,COc1ccccc1-c1nc(Cn2c(=O)c3c(C)cc(C)nc3n(-c3ccccc3)c2=O)c(C)o1,9.28% [at 2.6 µM]
7,Cc1ccc2c(c1C)-n1cccc1C1(CCN(C(=O)COc3ccc(Cl)cc3)CC1)N2,-7.41% [at 1.35 µM]
8,O=C(CCC1Nc2c3ccccc3nc(=S)n2C1=O)NCc1cccs1 (stereo not given),14.7% [at 5 µM]
9,Cc1nc(OCC(=O)Nc2ccccc2C)c2ccccc2n1,19.6% [at 0.68 µM]
10,CO[C@@H]1CCN(c2ncccn2)C[C@@H]1Cc1cccc(C)c1,9.87%
11,COc1ccc(C[C@H]2CN(C(=O)c3ccnn3C)CC[C@H]2OC)cc1,30.4%
12,O=S(=O)(c1cccc(C(F)(F)F)c1)N1CCC(N2CCOCC2)CC1,20.6% [at 0.16 µM]
13,CN(C)C(=O)CN1CCOCC2(CCN(CC3CCOC3)CC2)C1 (stereo not given),23.8%
14,Cc1ccc(C)c(-c2coc(-c3ccc(NC(=O)NC4CCCC4)cc3)n2)c1,6.74%
15,Cc1ccc2c(c1C)-n1cccc1C1(CCN(C(=O)CC3CCCCC3)CC1)N2,-13.7% [at 0.16 µM]
16,CCC(CC)C(=O)N1CCC2(CC1)Nc1ccc(C)c(C)c1-n1cccc12,-6.76% [at 0.35 µM]
17,CCOc1ccc(S(=O)(=O)N2CCC[C@@H]2C(=O)NCCc2csc(C)n2)cc1,-13.1%
